{"source": "PubChem BioAssay AID1777", "about": "(Sanford-Burnham Center for Chemical Genomics, 2009)", "note": "Among all 280,000 compounds or so, about 50 (0.02%) were called active. Cut-off read from the data, not from the text of the source: active = activation above about 50% (passing the limit was not always enough); inactive = the rest. Many of the other results were omitted from the sample, so actives are more common in it than they were. Entries with a potency or affinity are not part of this list."}
{"target": "Kappa-type opioid receptor (Homo sapiens) (UniProt P41145)", "sequence (P41145 whole entry, looked up)": "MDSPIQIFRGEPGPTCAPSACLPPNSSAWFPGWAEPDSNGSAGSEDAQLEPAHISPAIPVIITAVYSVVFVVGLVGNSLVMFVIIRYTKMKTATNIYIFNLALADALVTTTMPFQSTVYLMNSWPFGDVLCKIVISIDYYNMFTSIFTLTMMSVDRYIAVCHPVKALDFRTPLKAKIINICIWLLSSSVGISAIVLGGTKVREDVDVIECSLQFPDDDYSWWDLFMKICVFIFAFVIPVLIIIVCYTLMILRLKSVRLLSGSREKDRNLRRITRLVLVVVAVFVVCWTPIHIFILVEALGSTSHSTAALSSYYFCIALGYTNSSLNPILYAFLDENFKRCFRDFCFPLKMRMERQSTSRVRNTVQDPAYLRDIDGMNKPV", "assay": "kappa opioid receptor activators – cell-based, luminescence, uHTS, primary screen (AID 1777)", "details": "KOR beta-arrestin recruitment, at 10 µM, hits give high values"}
{"smiles": "Clc1ccc(CSc2nnc(-c3cccnc3)n2Cc2ccco2)c(Cl)c1", "activation": "-2.8% (inactive)"}
{"smiles": "COC(=O)CN1C(=O)[C@H]2[C@@H](c3ccc(C)o3)N3C(=O)CN(CCO)C(=O)[C@@]3(Cc3ccccc3)[C@H]2C1=O", "activation": "5.5% (inactive)"}
{"smiles": "Cc1ccc2nc(C)c(C(=O)N/N=C/c3ccc(N4CCOCC4)cc3)cc2c1", "activation": "3% (inactive)"}
{"smiles": "Cc1ccc(N2CC(C(=O)N3CCCCCC3)CC2=O)cc1", "note": "(centres undefined)", "activation": "1.5% (inactive)"}
{"smiles": "NC(=O)CSc1nnc(-c2ccccn2)n1Cc1ccco1", "activation": "2.2% (inactive)"}
{"smiles": "CCCOC(=O)NC1C(NC(=O)OCCC)N(C)C(=O)N1C", "note": "(centres undefined)", "activation": "-2.1% (inactive)"}
{"smiles": "Cc1cc(C(=O)CSc2nncn2C)c(C)n1-c1ccccc1", "activation": "-2.9% (inactive)"}
{"smiles": "CN(C)CC(C)(C)CNC(=O)C1CCN(CCCc2ccccc2)CC1", "activation": "-5.3% (inactive)"}
{"smiles": "Cc1ccc(C(=O)NC(=S)Nc2cccc(NC(=O)c3ccccc3Cl)c2)cc1[N+](=O)[O-]", "activation": "1.9% (inactive)"}
{"smiles": "Cc1cccc(N2CCN(C(=O)c3cccc(N4CCCC4=O)c3)CC2)c1C", "activation": "-3.4% (inactive)"}
{"smiles": "CCn1c(=O)c(-c2ccccc2)c(O)c2ccccc21", "activation": "1.3% (inactive)"}
{"smiles": "CCC(C)(C(=O)NC1CCCC1)N(C(=O)c1cnccn1)c1ccccc1", "note": "(centres undefined)", "activation": "-12.3% (inactive)"}
{"smiles": "Cn1c2ccccc2c(=O)c2ccc(C#CC3(N)CCCCC3)cc21", "activation": "-3.1% (inactive)"}
{"smiles": "CC(=O)N1CCN(c2ccc(NC(=O)c3cc(Cl)ccc3Cl)cc2)CC1", "activation": "-3.7% (inactive)"}
{"smiles": "O=C(CSc1nc2ccc([N+](=O)[O-])cc2s1)c1ccc2ccccc2c1", "activation": "57.8% (active)"}
{"smiles": "CCNS(=O)(=O)c1ccc(CCC(=O)Nc2ccccc2C(=O)OC)cc1", "activation": "-1.4% (inactive)"}
{"smiles": "O=C(NC1CCCCC1)c1ccc(S(=O)(=O)N2CCOCC2)cc1", "activation": "2% (inactive)"}
{"smiles": "COc1cc(/C=N/Nc2ccc(C(F)(F)F)cn2)cc(OC)c1O", "activation": "-5% (inactive)"}
{"smiles": "CCC(=O)Nc1c2c(nn1-c1cccc(Cl)c1)CS(=O)(=O)C2", "activation": "-8.6% (inactive)"}
{"smiles": "Cc1nnc(SCC(=O)N2c3ccccc3CC2C)[nH]c1=O", "note": "(centres undefined)", "activation": "7.1% (inactive)"}
{"smiles": "NC1=NC(c2cn[nH]c2-c2ccc(F)cc2)n2c(nc3ccccc32)N1", "note": "(centres undefined)", "activation": "0.5% (inactive)"}
{"smiles": "COc1ccc(S(=O)(=O)N2CCCC(C(=O)NC3CCCC3)C2)cc1OC", "note": "(centres undefined)", "activation": "-2.8% (inactive)"}
{"smiles": "CCC(C)(C(=O)NC1CCCCC1)N(Cc1cccs1)C(=O)c1ccc(=O)[nH]c1", "note": "(centres undefined)", "activation": "-6.4% (inactive)"}
{"smiles": "O=C(CSc1nnc(-c2ccccn2)n1Cc1ccco1)c1ccc(Cl)cc1", "activation": "81.9% (inactive)"}
{"smiles": "Nc1ccc(C2(c3ccc(N)cc3)C(=O)Nc3ccccc32)cc1", "activation": "0.1% (inactive)"}
{"smiles": "N#C/C(=C\\c1ccc(-c2ccccc2Cl)o1)C(=O)Nc1nc2ccccc2s1", "activation": "-1.8% (inactive)"}
{"smiles": "CCC1(c2ccc(F)cc2)NC(=O)N(CC(=O)Nc2ccccc2Cl)C1=O", "note": "(centres undefined)", "activation": "-0.1% (inactive)"}
{"smiles": "COc1cccc(CN2CC(C(=O)N(C)Cc3nc(C)cs3)CCC2=O)c1", "note": "(centres undefined)", "activation": "-2.2% (inactive)"}
{"smiles": "COc1ccc(-c2ccc(C#N)c(SCC(=O)Nc3sc4c(c3C#N)CCC4)n2)cc1", "activation": "-2.3% (inactive)"}
{"smiles": "Clc1ccccc1CSc1nnc(-c2ccccn2)n1Cc1ccco1", "activation": "31.6% (inactive)"}
{"smiles": "C=C(C)CSc1nnc2n(Cc3ccccc3)c(=O)c3c4c(sc3n12)CCC4", "activation": "-1.4% (inactive)"}
{"smiles": "O=C(NCc1ccccc1)c1ccc(N2C(=O)C3CCCCC3C2=O)cc1", "note": "(centres undefined)", "activation": "-2.4% (inactive)"}
{"smiles": "CCC(C)(C(=O)NC1CCCCC1)N(Cc1ccco1)C(=O)c1ccc2c(c1)OCO2", "note": "(centres undefined)", "activation": "1.2% (inactive)"}
{"smiles": "COc1cc(OC)cc(C(=O)NCC(=O)N2CCCCC2)c1", "activation": "-0.7% (inactive)"}
